Consider 24 molecules from PubChem BioAssay (NCATS).

A number with no mark means an inactive call. Inconclusive results are not listed. Calls of active or inactive are those of the source. Unless noted, calls follow the shape of the dose curve; as a rule, active = well fitted curve in the direction sought with a large enough effect; inconclusive = small, poorly fitted or top-dose-only effect, or another doubt; inactive = no such curve, though single readings can be large; an effect the other way counts as inactive or inconclusive.

For assay [1], the target named is 3',5'-cyclic-AMP phosphodiesterase 4B (Homo sapiens) (UniProt Q07343). Description: qHTS Assay for Inhibitors of PDE-IV (AID 607; active = well fitted activation curve with a large enough effect in the main read-out, with a control signal flat, not every such curve was filed as active; also: potency is read from the fitted curve at half-maximal effect). Conditions: HEK293 ACTOne CNG channel cells, membrane potential fluorescence; series mostly up to 22.9 µM. The method, boiled down:
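Live HEK293 cells with a modified cyclic nucleotide-gated (CNG) channel report intracellular cAMP via membrane-potential dye fluorescence (ex 535/em 590 nm). Endogenous PDE-IV was targeted. Compounds were tested at up to 22.9 uM final; RO 20-1724 100 uM served as control.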
In general terms: In qHTS, concentration-response curves come from the screen itself.

Assay [2] is described as follows: Cell Viability - Mesenchymal (AID 546).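 Also: cells exposed to compound for 40 hours before reading.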 Also: potency is read from the fitted curve at half-maximal effect. Conditions: mesenchymal cells viability, qHTS; activity change, negative = cytotoxicity: at 91.7 µM (top of the series). In a few lines: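 CellTiter-Glo luminescence (intracellular ATP, 20 min room temperature) after 40 hr compound exposure at 37 °C of 1000 glomerulus-derived human kidney mesenchymal cells/well; AC50 values obtained by fitting qHTS concentration-response data to the Hill equation.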

Assay [3] can be described thus: Cellular Toxicity (caspase-3) HepG2 (AID 654).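 Also: cells exposed to compound for 16 hours before reading; 0% = DMSO alone and 100% = caspase signal from 100 µM tamoxifen.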 Conditions: HepG2 caspase-3 activation, luminescence, 0% = DMSO only, 100% = tamoxifen; series mostly up to 92.2 µM. In a few lines: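 Caspase 3/7 activation is measured as a luminescence increase (aminoluciferin substrate) after 16 h compound exposure of human hepatocarcinoma HepG2 cells. AC50 values are Hill fits, scaled between DMSO baseline and 100 uM tamoxifen stimulation.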

A short description of assay [4]: Cellular Toxicity (caspase-3) Jurkat (AID 655).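 Also: cells exposed to compound for 16 h at 37 °C before reading.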 Also: potency is read from the fitted curve at half-maximal effect. Conditions: Jurkat caspase-3 activation, luminescence; series mostly up to 92.2 µM. The method, boiled down:
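Jurkat cells (5000/well) in complete medium were treated with compounds for 16 hr at 37 °C, then Caspase-Glo 3/7 luminescence was read after 20 min at room temperature. Data normalized to DMSO (basal) and 100 uM tamoxifen (100%); AC50 from Hill fit.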

Assay [5] in a line: Cellular Toxicity (caspase-3) HUV-EC-C (AID 656). Conditions: HUV-EC-C cells, caspase-3 activation (apoptosis), vehicle = 0, 100 µM tamoxifen = 100%; series mostly up to 92.2 µM. The method, boiled down: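 HUV-EC-C endothelial cells, 1000/well, were pre-incubated 5 hr at 37°C, then exposed to compounds for 16 hr at 37°C. Caspase-Glo 3/7 luminescence was read after 20 min at room temperature. AC50 came from Hill fits, normalized to DMSO and 100 uM tamoxifen.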

The nature of assay [6]: Cellular Toxicity (caspase-3) SHSY5Y (AID 657). Conditions: SH-SY5Y caspase-3 activation, DMSO zero, 10 µM staurosporine = 100%; series mostly up to 91.7 µM. In a few lines: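 SH-SY5Y human neuroblastoma cells (1500/well) were treated with compounds for 16 h at 37 °C, then Caspase-Glo 3/7 luminescence was read after 1 h at room temperature. Data normalized to DMSO and 10 uM staurosporine; AC50 from Hill fits.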

Assay [7] in a line: Cellular Toxicity (caspase-3) BJ (AID 658). Conditions: BJ fibroblasts, luminescence, normalized: DMSO 0%, staurosporine 100%; series mostly up to 91.7 µM. In a few lines: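 Caspase-Glo 3/7 luminescence, read 1 hr after reagent at room temperature, in normal BJ fibroblasts exposed 16 hours at 37 °C. AC50 values from Hill-equation concentration-response, scaled between DMSO basal and 10 uM staurosporine as 100%.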

The nature of assay [8]: Cellular Toxicity (caspase-3) MRC-5 (AID 659). Also: potency is read from the fitted curve at half-maximal effect. Conditions: MRC-5 cells, luminescence; Potency: caspase-3 activation; series mostly up to 91.7 µM. The method, boiled down: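 Luminescent Caspase-Glo 3/7 read-out (1 h, room temperature) after a 16 h, 37 °C compound exposure of MRC-5 lung fibroblasts at 1500 cells/well. Concentration-response AC50 from Hill equation; 0% DMSO, 100% 10 uM staurosporine.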

The nature of assay [9]: Cellular Toxicity (caspase-3) Mesangial (AID 660).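 Also: combined caspase 3 and 7 activity read by Caspase-Glo luminescence; cells exposed to compound for 16 h before the caspase read.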 Conditions: mesangial cells, normalized: DMSO 0%, 100 µM tamoxifen 100%; series mostly up to 91.7 µM. The method, boiled down:
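Caspase 3/7 activation measured by Caspase-Glo 3/7 luminescence (20 min, room temperature) following 16 h exposure of mesangial cells (1000/well); AC50 from Hill-equation fit, normalized to DMSO and 100 uM tamoxifen.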

Assay [10] is described as follows: Cellular Toxicity (caspase-3) SK-N-SH (AID 661). Also: potency is read from the fitted curve at half-maximal effect. Conditions: SK-N-SH caspase-3 activation, qHTS; caspase-3 activation: at 91.7 µM (top of the series), DMSO as zero, staurosporine as full. In a few lines:
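Caspase 3/7 activation was read by luminogenic substrate cleavage after 16 hour treatment of SK-N-SH cells. Signal was scaled between DMSO and 10 uM staurosporine, and concentration-response data were fitted with the Hill equation for AC50.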

Sequence of 3',5'-cyclic-AMP phosphodiesterase 4B (Homo sapiens) (Q07343 whole entry, looked up): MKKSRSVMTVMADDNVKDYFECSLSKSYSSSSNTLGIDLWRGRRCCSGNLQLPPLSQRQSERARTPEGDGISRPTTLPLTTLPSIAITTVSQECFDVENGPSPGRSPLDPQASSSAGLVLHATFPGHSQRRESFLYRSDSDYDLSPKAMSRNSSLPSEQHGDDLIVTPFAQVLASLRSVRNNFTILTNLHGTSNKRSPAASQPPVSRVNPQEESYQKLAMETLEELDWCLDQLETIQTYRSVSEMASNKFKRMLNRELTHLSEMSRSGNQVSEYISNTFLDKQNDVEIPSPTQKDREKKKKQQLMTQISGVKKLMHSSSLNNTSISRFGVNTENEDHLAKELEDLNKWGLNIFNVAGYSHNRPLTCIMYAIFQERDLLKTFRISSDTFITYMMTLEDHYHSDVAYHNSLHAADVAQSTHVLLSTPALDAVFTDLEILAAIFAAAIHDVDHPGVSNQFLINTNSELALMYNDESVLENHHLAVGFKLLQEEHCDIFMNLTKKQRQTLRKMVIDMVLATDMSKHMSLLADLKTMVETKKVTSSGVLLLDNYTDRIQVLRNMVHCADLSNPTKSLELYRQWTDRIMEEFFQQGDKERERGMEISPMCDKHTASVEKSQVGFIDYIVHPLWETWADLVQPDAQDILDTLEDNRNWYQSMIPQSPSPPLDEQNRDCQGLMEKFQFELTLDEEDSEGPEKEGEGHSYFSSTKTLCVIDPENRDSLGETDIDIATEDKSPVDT

Turning to `O=C1NCN(c2ccccc2)C12CCN(CCCC(c1ccc(F)cc1)c1ccc(F)cc1)CC2`, in assay [1], the Potency result was “inactive”.
Regarding `NC(=O)N1c2ccccc2C=Cc2ccccc21`, the Potency result in assay [2], in assay [1], in assay [4] and in assay [8] was “inactive” throughout. Moreover, the outcome in assay [3], in [5], in [6], in assay [7] and in assay [9] was inactive. Moreover, the caspase-3 activation in [10] was 0.961%.
Consider `CC(C)NNC(=O)c1ccncc1`, for which, in [1], the Potency entry was “inactive”.
In the case of `O=C(CCCN1CCC(O)(c2cccc(C(F)(F)F)c2)CC1)c1ccc(F)cc1`, the Potency entry in assay [1] was “inactive”.
As to `O=c1[nH]c(=O)n([C@H]2C[C@H](O)[C@@H](CO)O2)cc1Br`, the Potency entry in assay [2], in assay [4] and in assay [8] was “inactive” throughout. In addition, the molecule was called inactive in [3], in assay [5], in assay [6], in [7] and in assay [9]. In addition, the caspase-3 activation in assay [10] was -0.482%.
As for `Nc1ncn([C@@H]2O[C@H](CO)[C@@H](O)[C@H]2O)c(=O)n1`, the Potency in assay [2] was 31.6 µM (active); in [4], 2 µM (active); in assay [10], 31.6 µM (active). Also, the outcome in assay [3], in assay [5], in assay [6], in [7] and in assay [9] was inactive. For the same molecule, the Potency result in assay [8] was “inactive”.
As to `CCCCNC(=O)NS(=O)(=O)c1ccc(C)cc1`, the Potency entry in [2], in assay [1], in assay [4] and in [8] was “inactive” throughout. Also, the molecule was classed as inactive in assay [3], in assay [5], in [6], in [7] and in [9]. In addition, the caspase-3 activation in assay [10] was -0.361%.
For the molecule `CN(C)CC/C=C1\c2ccccc2COc2ccccc21`, in [1], the Potency result was “inactive”.
In the case of `CCCN(CCC)CCc1cccc2c1CC(=O)N2`, the Potency entry in assay [1] is “inactive”.
As to `Cc1scc2c1N(C(=O)CN1CCN(C)CC1)c1ccccc1NC2=O`, the Potency result in assay [1] was “inactive”.
Consider `CN=C(NC#N)NCCSCc1nc[nH]c1C`, for which the Potency result in assay [2], in assay [1], in assay [4] and in assay [8] was “inactive” each time. The molecule was called inactive in assay [3], in [5], in [6], in [7] and in assay [9]. The caspase-3 activation in assay [10] was -1.11%.
Consider `CCO/C([O-])=N/c1c[n+](N2CCOCC2)no1`, for which the Potency result in [1] is “inactive”.
Same read-out and setting: in the case of `C[N+](C)(C)CCOC(=O)CCC(=O)OCC[N+](C)(C)C` it was “inactive”; in that of `CCOC(=O)c1cnc2c(cnn2CC)c1NN=C(C)C`, 0.951 µM (active); in that of `CN(C)C(=O)Oc1cccc([N+](C)(C)C)c1`, “inactive”.
The same measure, in the same setting: in the case of `O=C(O)CCCCCCCC(=O)O` it was “inactive”.
Regarding `CC(=O)Oc1cc(C(C)C)c(OCCN(C)C)cc1C`, in [1], the Potency result is “inactive”.
In the case of `CCCCOCCOCCOCc1cc2c(cc1CCC)OCO2`, the Potency result in assay [2], in [4] and in assay [8] was “inactive” throughout. The result in assay [3], in [5], in assay [6], in [7] and in assay [9] was inactive. Moreover, in assay [10], the caspase-3 activation is 1.34%.
As for `CCN1CCc2nc(N)oc2CC1`, the Potency result in assay [1] was “inactive”.
Regarding `O=C(O)CP(=O)(O)O`, the Potency result in [1] is “inactive”.
In the case of `COC(=O)[C@H]1[C@H]2C[C@@H]3c4[nH]c5cc(OC)ccc5c4CCN3C[C@H]2C[C@@H](OC(=O)c2cc(OC)c(OC)c(OC)c2)[C@@H]1OC`, in assay [2], the activity change, negative = cytotoxicity was -90.3% (active). The call in assay [5], in assay [6] and in assay [9] was inactive. Also, the Potency in assay [8] is 31.6 µM (active). Moreover, the caspase-3 activation in assay [10] is 87.8% (active).
For the molecule `COc1cc(C(=O)OCCCN2CCCN(CCCOC(=O)c3cc(OC)c(OC)c(OC)c3)CC2)cc(OC)c1OC`, in assay [1], the Potency entry was “inactive”.
Consider `O=C(CCNNC(=O)c1ccncc1)NCc1ccccc1`, for which the Potency result in [1] was “inactive”.
Take `CN(C)CCN(Cc1cccs1)c1ccccn1`: the Potency entry in [1] was “inactive”.
